Drawing on PubChem BioAssay (NCI), this text covers growth inhibition for ten compounds.

Experiment [1] is described as follows: NCI Yeast Anticancer Drug Screen. Data for the rad50 strain (AID 155).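 Also: 0% = growth of vehicle-only cultures of the same strain.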 The conditions noted are these: S. cerevisiae rad50 strain growth inhibition, hits give high values. In outline: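 Growth of the mutant yeast was measured after compound exposure and referenced to vehicle-treated cultures.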
Experiment [2] is described as follows: NCI Yeast Anticancer Drug Screen. Data for the mec2-1 strain (AID 157). The settings on record: S. cerevisiae mec2-1 strain, hits give high values. The gist of the method:
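Yeast mec2-1 mutant treated with compound. Readout: growth inhibition vs vehicle controls.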

Experiment [3] in a line: NCI Yeast Anticancer Drug Screen. Data for the sgs1 mgt1 strain (AID 161).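 Also: 0% = growth of cultures given vehicle only.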 The conditions noted are these: S. cerevisiae sgs1 mgt1 strain, hits give high values. In outline:
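Genetically altered yeast, compound exposure, growth inhibition relative to vehicle.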

Experiment [4] can be described thus: NCI Yeast Anticancer Drug Screen. Data for the bub3 strain (AID 167). The conditions noted are these: S. cerevisiae bub3 mutant strain, hits give high values. The gist of the method:
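Whole-cell yeast assay. The mutant strain was incubated with compounds, and growth inhibition was determined by comparison with vehicle-treated cells.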

Experiment [5] can be described thus: NCI Yeast Anticancer Drug Screen. Data for the mlh1 rad18 strain (AID 175). The settings on record: S. cerevisiae mlh1 rad18 strain growth inhibition, hits give high values. The gist of the method: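 Yeast w/ defined DNA-repair lesions; compound exposure; growth vs vehicle controls → % inhibition.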
The nature of experiment [6]: NCI Yeast Anticancer Drug Screen. Data for the cln2 rad14 strain (AID 165).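 Also: 0% = growth equal to vehicle treated cultures.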 The conditions noted are these: S. cerevisiae cln2 rad14 strain, hits give high values. In outline: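 cln2 rad14 yeast strain; compound exposure; growth inhibition read vs vehicle controls.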
Where [7] appears, read: at 5.0 µM (retest, dose inferred, filed as 0.5).
The mark [8] stands for this setting: at 50.0 µM (retest, dose inferred, filed as 5.0).

This is part of a sample that, as a whole, favours compounds with a hit. Of some 79,000 tested, about 15% had one in any assay. Values without a mark were called inactive. Active and inactive are the calls of the source. Rule as the data show it: active = growth inhibition above about 70%; inactive = the rest.

With `[N-]=[N+]=CC(=O)c1ccc(C(=O)C=[N+]=[N-])cc1`, the growth inhibition in experiment [1] (setting [7]) is 8%; in experiment [1] (setting [8]), 95% (active); in experiment [1] (at 50.0 µM) it was 99.2% (active); in experiment [2] (setting [7]) it was 12%; in experiment [2] (setting [8]), 99% (active); in experiment [2] (at 50.0 µM), 99.5% (active). Also, the growth inhibition in experiment [3] (setting [7]) is 10%; in experiment [3] (setting [8]), 95% (active); in experiment [3] (at 50.0 µM), 99.4% (active); in experiment [4] (setting [7]) it was 5%; in experiment [4] (setting [8]), 98% (active); in experiment [4] (at 50.0 µM), 99.5% (active). Also, the growth inhibition was 11% in experiment [5] (setting [7]), 95% (active) in experiment [5] (setting [8]) and 99.2% (active) in experiment [5] (at 50.0 µM).
In the case of `Cc1ccc(/C=C2\CCCC(CN(C)C)C2=O)cc1` (centres undefined), the growth inhibition in experiment [1] (setting [7]) was -12%; in experiment [1] (setting [8]), 95% (active); in experiment [1] (at 50.0 µM), 61.5%; in experiment [2] (setting [7]), -4%; in experiment [2] (setting [8]) it was 99% (active); in experiment [2] (at 50.0 µM), 62.5%. Moreover, the growth inhibition in experiment [3] (setting [7]) is -16%; in experiment [3] (setting [8]), 96% (active); in experiment [3] (at 50.0 µM), 78.5% (active); in experiment [6] (setting [7]), 6%; in experiment [6] (setting [8]), 97% (active); in experiment [6] (at 50.0 µM), 41.4%. The growth inhibition is -13% in experiment [5] (setting [7]), 96% (active) in experiment [5] (setting [8]) and 52.4% in experiment [5] (at 50.0 µM).
As for `COc1ccc(OC)c2c1C=CC(Br)=CC2`, the growth inhibition was 33% in experiment [1] (setting [7]); 33% in experiment [1] (setting [8]); 55.1% in experiment [1] (at 50.0 µM); 24% in experiment [2] (setting [7]); 24% in experiment [2] (setting [8]); 27% in experiment [2] (at 50.0 µM). Further, the growth inhibition in experiment [3] (setting [7]) was 26%; in experiment [3] (setting [8]) it was 26%; in experiment [3] (at 50.0 µM) it was 45.5%; in experiment [6] (setting [7]), 6%; in experiment [6] (setting [8]), 6%; in experiment [6] (at 50.0 µM) it was 15.4%. Moreover, the growth inhibition was 30% in experiment [5] (setting [7]), 30% in experiment [5] (setting [8]) and 39.5% in experiment [5] (at 50.0 µM).
With `CC(=O)N(C1=C(Cl)C(=O)c2ccccc2C1=O)c1ccc(F)cc1`, the growth inhibition in experiment [1] (setting [7]) was 28%; in experiment [1] (setting [8]), 99% (active); in experiment [1] (at 50.0 µM) it was 98.8% (active); in experiment [2] (setting [7]) it was 39%; in experiment [2] (setting [8]), 98% (active); in experiment [2] (at 50.0 µM), 99.3% (active). Moreover, the growth inhibition in experiment [3] (setting [7]) was 35%; in experiment [3] (setting [8]) it was 99% (active); in experiment [3] (at 50.0 µM), 99.4% (active); in experiment [4] (setting [7]), 57%; in experiment [4] (setting [8]), 99% (active); in experiment [4] (at 50.0 µM) it was 97.4% (active). In addition, the growth inhibition is 39% in experiment [5] (setting [7]), 99% (active) in experiment [5] (setting [8]) and 99.4% (active) in experiment [5] (at 50.0 µM).
`CC(C)CCCC(O)CNCc1ccccc1` (centres undefined): the growth inhibition in experiment [1] (setting [7]) is 9%; in experiment [1] (setting [8]) it was 27%; in experiment [1] (at 50.0 µM), -1.95%; in experiment [2] (setting [7]), 17%; in experiment [2] (setting [8]) it was 38%; in experiment [2] (at 50.0 µM) it was 11.4%. The growth inhibition in experiment [3] (setting [7]) was 13%; in experiment [3] (setting [8]), -11%; in experiment [3] (at 50.0 µM), 28.2%; in experiment [6] (setting [7]), 13%; in experiment [6] (setting [8]), 36%; in experiment [6] (at 50.0 µM), -18.9%. Further, the growth inhibition in experiment [4] (setting [7]) is 5%; in experiment [4] (setting [8]), 44%; in experiment [4] (at 50.0 µM) it was 82% (active); in experiment [5] (setting [7]) it was 7%; in experiment [5] (setting [8]) it was 15%; in experiment [5] (at 50.0 µM), 10.2%.
As to `O=C(O)C(c1ccccc1)c1ccc(-c2ccccc2)cc1` (centres undefined), the growth inhibition is 3% in experiment [1] (setting [7]); 82% (active) in experiment [1] (setting [8]); 96.7% (active) in experiment [1] (at 50.0 µM); -2% in experiment [2] (setting [7]); 64% in experiment [2] (setting [8]); 96% (active) in experiment [2] (at 50.0 µM). In addition, the growth inhibition in experiment [3] (setting [7]) is 5%; in experiment [3] (setting [8]), 80% (active); in experiment [3] (at 50.0 µM), 97.8% (active); in experiment [6] (setting [7]), -7%; in experiment [6] (setting [8]), 80% (active); in experiment [6] (at 50.0 µM), 97% (active). Further, the growth inhibition in experiment [4] (setting [7]) is 1%; in experiment [4] (setting [8]), 49%; in experiment [4] (at 50.0 µM), 79% (active); in experiment [5] (setting [7]), 0%; in experiment [5] (setting [8]), 80% (active); in experiment [5] (at 50.0 µM), 91.2% (active).
With `COc1ccc2[nH]c3ccc4cc[n+](CCN5CCC(C6CCN(CC[n+]7ccc8ccc9[nH]c%10ccc(OC)cc%10c9c8c7)CC6)CC5)cc4c3c2c1`, the growth inhibition is 69% in experiment [1] (setting [7]); 98% (active) in experiment [1] (setting [8]); 90.4% (active) in experiment [1] (at 50.0 µM); 57% in experiment [2] (setting [7]); 98% (active) in experiment [2] (setting [8]); 93.5% (active) in experiment [2] (at 50.0 µM). Further, the growth inhibition in experiment [3] (setting [7]) is 29%; in experiment [3] (setting [8]), 98% (active); in experiment [3] (at 50.0 µM) it was 90.1% (active); in experiment [4] (setting [7]), 22%; in experiment [4] (setting [8]), 96% (active); in experiment [4] (at 50.0 µM), 91.1% (active). Besides, the growth inhibition in experiment [5] (setting [7]) was 77% (active); in experiment [5] (setting [8]) it was 97% (active); in experiment [5] (at 50.0 µM), 90.5% (active).
For the compound `COc1cc2c(cc1O)C(O)CCCC2` (centres undefined), the growth inhibition in experiment [1] (setting [7]) is -146%; in experiment [1] (setting [8]), -152%; in experiment [1] (at 50.0 µM), 6.6%; in experiment [2] (setting [7]), -45%; in experiment [2] (setting [8]), -55%; in experiment [2] (at 50.0 µM) it was -14.6%. Besides, the growth inhibition was -62% in experiment [3] (setting [7]); -32% in experiment [3] (setting [8]); 41.8% in experiment [3] (at 50.0 µM); -52% in experiment [6] (setting [7]); -61% in experiment [6] (setting [8]); -4.15% in experiment [6] (at 50.0 µM). Also, the growth inhibition in experiment [4] (setting [7]) is -64%; in experiment [4] (setting [8]), -75%; in experiment [4] (at 50.0 µM), -6.4%; in experiment [5] (setting [7]) it was -147%; in experiment [5] (setting [8]), -108%; in experiment [5] (at 50.0 µM) it was 12.3%.
For the compound `C/C(=N/NC(=O)C[n+]1ccccc1)C(CN(CC(C)C)CC(C)C)C(=O)Nc1ccc(C)cc1C` (centres undefined), the growth inhibition in experiment [1] (setting [7]) was 5%; in experiment [1] (setting [8]), 5%; in experiment [1] (at 50.0 µM) it was 30.1%; in experiment [2] (setting [7]) it was -10%; in experiment [2] (setting [8]), -10%; in experiment [2] (at 50.0 µM), 40.2%. Moreover, the growth inhibition in experiment [3] (setting [7]) is 5%; in experiment [3] (setting [8]) it was 5%; in experiment [3] (at 50.0 µM) it was 8.65%; in experiment [6] (setting [7]), 5%; in experiment [6] (setting [8]), 5%; in experiment [6] (at 50.0 µM) it was 41%. Further, the growth inhibition in experiment [5] (setting [7]) is 6%; in experiment [5] (setting [8]) it was 6%; in experiment [5] (at 50.0 µM), 70.2% (active).
As for `COC(=O)c1nc(=S)[nH]c(C(=O)OC)c1C(=O)c1ccc(O)c(OC)c1`, the growth inhibition in experiment [1] (setting [7]) is -6%; in experiment [1] (setting [8]), 95% (active); in experiment [1] (at 50.0 µM), 98.5% (active); in experiment [2] (setting [7]) it was -7%; in experiment [2] (setting [8]), 97% (active); in experiment [2] (at 50.0 µM) it was 78.3% (active). In addition, the growth inhibition is -16% in experiment [3] (setting [7]); 96% (active) in experiment [3] (setting [8]); 98.4% (active) in experiment [3] (at 50.0 µM); 1% in experiment [4] (setting [7]); 96% (active) in experiment [4] (setting [8]); 84.3% (active) in experiment [4] (at 50.0 µM). Moreover, the results for the growth inhibition in experiment [5] (setting [7]), in experiment [5] (setting [8]) and in experiment [5] (at 50.0 µM) were 7%, 97% (active) and 96.3% (active), respectively.
